Common to all, as to set-up: scale not given: direction of the effect not stated beside the values
In assay [1] the target is Protein translocase subunit SecA (Escherichia coli (strain K12)) (UniProt P10408). The assay is described as follows: Assay to Identify E. coli SecA ATPase Inhibitors. Format: functional. As to conditions: 30 µM.
Assay [2] concerns the target T1, Ubiquitin-activating enzyme e1, putative (Leishmania donovani (strain BPK282A1)) (UniProt E9BSI1).
T1 sequence (whole entry): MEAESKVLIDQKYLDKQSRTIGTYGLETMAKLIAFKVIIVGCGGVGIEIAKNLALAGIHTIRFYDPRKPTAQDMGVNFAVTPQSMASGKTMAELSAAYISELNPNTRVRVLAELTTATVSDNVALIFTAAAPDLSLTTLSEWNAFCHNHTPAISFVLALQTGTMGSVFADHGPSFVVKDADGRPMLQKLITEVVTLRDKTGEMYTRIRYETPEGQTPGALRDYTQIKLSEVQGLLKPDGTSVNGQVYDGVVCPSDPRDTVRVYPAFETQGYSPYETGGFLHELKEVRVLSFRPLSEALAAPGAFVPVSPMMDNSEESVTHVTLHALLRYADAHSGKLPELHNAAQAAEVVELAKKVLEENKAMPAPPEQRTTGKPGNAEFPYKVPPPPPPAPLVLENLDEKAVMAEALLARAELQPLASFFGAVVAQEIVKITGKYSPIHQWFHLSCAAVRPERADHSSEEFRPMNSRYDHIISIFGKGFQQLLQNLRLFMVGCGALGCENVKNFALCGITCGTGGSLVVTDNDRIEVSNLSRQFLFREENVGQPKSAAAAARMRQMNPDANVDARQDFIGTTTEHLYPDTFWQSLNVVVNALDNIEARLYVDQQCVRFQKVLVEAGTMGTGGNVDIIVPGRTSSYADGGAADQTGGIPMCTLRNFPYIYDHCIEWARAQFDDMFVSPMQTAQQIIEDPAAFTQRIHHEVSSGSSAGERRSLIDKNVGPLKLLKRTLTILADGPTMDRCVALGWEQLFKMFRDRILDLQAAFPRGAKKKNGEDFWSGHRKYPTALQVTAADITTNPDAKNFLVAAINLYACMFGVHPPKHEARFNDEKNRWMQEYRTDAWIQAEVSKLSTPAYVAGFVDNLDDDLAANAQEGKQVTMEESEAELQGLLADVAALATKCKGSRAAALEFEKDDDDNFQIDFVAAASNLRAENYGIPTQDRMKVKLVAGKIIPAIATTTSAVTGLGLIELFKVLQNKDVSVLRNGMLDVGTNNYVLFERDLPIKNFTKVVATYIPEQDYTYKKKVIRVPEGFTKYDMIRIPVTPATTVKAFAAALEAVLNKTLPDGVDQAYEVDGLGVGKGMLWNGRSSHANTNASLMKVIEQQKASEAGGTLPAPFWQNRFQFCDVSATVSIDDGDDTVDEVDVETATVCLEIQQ
Briefly: Leishmania donovani Ubiquitin Activating Enzyme (LdE1). Format: functional. To be noted: 30 µM.

Assay [3] concerns the target AMP-activated protein kinase, AMPK (Homo sapiens) (UniProt P54646+O43741+P54619+Q9UGJ0+Q9Y478+Q13131+Q9UGI9). The assay is described as follows: AMP-dependent Kinase enzyme assay. An in vitro enzyme assay that detects ADP turnover that is directly proportional to AMPK activity. This uses naive AMPK that is activated during the assay with MK-8722. Format: functional. To be noted: 30 µM.

Assay [4] has as its target Sialic acid-binding Ig-like lectin 9 (Homo sapiens) (UniProt Q9Y336). Briefly: Hs-Siglec9 ALPHAscreen SOP 20170721. As to conditions: 10 µM. A general note: Alpha assays give light when donor and acceptor beads are brought close together.
The next assay has as its system Trypanosoma cruzi. Briefly: Trypanosoma cruzi phosphomannomutase and mannose-1-phosphate guanylyltransferase assay. To be noted: 10 µM. Format: functional.
Assay [5] addresses T2, Arginase-2, mitochondrial (Homo sapiens) (UniProt P78540).
T2 sequence (whole entry): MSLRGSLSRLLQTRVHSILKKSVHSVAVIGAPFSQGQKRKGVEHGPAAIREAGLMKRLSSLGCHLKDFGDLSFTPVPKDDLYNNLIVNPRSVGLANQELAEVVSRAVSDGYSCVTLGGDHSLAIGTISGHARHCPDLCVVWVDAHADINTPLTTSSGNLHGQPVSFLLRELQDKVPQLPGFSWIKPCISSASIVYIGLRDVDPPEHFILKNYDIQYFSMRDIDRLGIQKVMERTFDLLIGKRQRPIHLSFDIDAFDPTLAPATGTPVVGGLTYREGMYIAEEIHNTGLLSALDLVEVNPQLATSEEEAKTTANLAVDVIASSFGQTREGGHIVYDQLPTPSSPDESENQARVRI
Briefly: in vitro enzyme assay to detect the production of urea directly proportional to the activity of Arginase II. Further: in the data most compounds retested in dose-response had high values. The class given is functional. As to conditions: 33.3 µM.

Assay [6] addresses T3, Proteasome subunit beta (Trypanosoma cruzi) (UniProt O96673).
T3 sequence (whole entry): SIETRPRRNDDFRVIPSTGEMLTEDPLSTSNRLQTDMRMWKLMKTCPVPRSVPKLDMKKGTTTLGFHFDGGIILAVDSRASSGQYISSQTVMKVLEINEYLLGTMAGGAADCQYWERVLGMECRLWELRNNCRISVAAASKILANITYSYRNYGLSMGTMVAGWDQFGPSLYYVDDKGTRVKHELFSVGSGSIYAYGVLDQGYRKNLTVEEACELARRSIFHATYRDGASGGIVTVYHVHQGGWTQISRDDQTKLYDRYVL
The assay is described as follows: Trypanosoma cruzi proteasome chymotrypsin-like activity (TcProtChymo) assay. Further: in the data most compounds retested in dose-response had high values. The class given is functional. As to conditions: 9.37 µM.

The species entered for another assay is Homo sapiens. The assay is described as follows: To identify inhibition of the IFN signalling (Jak-Stat) pathway via expression of an eGFP reporter gene under the control of an IFN-stimulated response element (ISRE) containing MxA promoter. Format: functional. As to conditions: 30 µM. On the technique in general: Reporter assays use an easily measured gene product as a stand-in for the process of interest.

Assay [7] addresses T4, Tyrosyl-tRNA synthetase, putative (Trypanosoma cruzi (strain CL Brener)) (UniProt Q4DSP6).
T4 sequence (whole entry): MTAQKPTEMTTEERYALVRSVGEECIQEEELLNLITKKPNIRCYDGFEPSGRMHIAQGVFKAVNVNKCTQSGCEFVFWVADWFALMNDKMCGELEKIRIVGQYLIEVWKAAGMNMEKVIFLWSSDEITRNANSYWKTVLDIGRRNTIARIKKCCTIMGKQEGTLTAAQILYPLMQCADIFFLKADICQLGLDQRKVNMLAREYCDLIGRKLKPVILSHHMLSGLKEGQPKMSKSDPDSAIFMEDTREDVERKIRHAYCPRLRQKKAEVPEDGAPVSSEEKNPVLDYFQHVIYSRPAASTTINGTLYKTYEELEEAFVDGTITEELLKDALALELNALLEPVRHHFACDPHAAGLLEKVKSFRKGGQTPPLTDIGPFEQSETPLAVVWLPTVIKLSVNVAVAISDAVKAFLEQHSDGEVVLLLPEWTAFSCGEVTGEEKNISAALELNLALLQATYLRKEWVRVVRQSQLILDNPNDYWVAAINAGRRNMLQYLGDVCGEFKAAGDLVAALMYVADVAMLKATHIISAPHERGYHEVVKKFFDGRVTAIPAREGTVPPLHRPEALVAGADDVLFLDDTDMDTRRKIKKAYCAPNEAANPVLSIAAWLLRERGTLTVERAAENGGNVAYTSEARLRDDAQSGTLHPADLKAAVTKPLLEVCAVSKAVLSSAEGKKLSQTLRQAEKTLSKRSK
The assay is described as follows: Trypanosoma cruzi tyrosyl tRNA synthetase (TcYRS) _High Tyrosine SOP. Further: in the data most compounds retested in dose-response had high values. Format: functional. As to conditions: 30 µM.

Assay [8] addresses T4, Tyrosyl-tRNA synthetase, putative (Trypanosoma cruzi (strain CL Brener)). Briefly: Trypanosoma cruzi tyrosyl tRNA synthetase (TcYRS) SOP. The class given is functional. As to conditions: 30 µM.
In assay [9] the target is Chromo domain-containing protein 1 (Saccharomyces cerevisiae (strain ATCC 204508 / S288c) (Baker's yeast)) (UniProt P32657). The assay is described as follows: ScCHD-1 Enzyme Inhibition Assay. Further: in the data most compounds retested in dose-response had high values. Format: functional. As to conditions: 30 µM.

Experimental findings from ChEMBL document CHEMBL3988442, “University of Dundee, Small-Polar-MMV Screening Library” (2021) are described below.

For some of these results: Measured potencies and affinities stand elsewhere.

Sequence of Protein translocase subunit SecA (Escherichia coli (strain K12)) (P10408 whole entry): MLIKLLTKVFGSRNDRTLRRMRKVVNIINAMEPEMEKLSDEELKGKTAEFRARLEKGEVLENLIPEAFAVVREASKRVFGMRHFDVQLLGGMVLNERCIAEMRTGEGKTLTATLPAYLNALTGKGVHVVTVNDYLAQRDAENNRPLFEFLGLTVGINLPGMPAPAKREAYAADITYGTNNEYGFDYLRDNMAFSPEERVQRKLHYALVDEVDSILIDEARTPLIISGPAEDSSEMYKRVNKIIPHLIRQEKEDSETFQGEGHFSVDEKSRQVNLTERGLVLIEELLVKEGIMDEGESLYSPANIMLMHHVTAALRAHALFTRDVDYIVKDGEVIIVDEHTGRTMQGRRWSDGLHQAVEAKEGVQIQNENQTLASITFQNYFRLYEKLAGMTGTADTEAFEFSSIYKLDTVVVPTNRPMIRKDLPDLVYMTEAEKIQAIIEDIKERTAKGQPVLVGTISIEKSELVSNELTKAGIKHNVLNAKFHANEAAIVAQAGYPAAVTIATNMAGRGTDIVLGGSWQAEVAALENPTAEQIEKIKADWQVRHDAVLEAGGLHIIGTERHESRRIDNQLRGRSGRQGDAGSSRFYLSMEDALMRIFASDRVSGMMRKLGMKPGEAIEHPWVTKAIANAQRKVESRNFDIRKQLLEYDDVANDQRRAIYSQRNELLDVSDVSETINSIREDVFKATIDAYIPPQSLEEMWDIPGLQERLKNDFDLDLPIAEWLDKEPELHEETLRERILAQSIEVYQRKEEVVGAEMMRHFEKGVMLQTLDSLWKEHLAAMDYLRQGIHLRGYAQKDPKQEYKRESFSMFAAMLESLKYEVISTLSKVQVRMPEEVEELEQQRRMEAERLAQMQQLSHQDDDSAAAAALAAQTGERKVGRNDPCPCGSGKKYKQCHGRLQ
Sequence of Sialic acid-binding Ig-like lectin 9 (Homo sapiens) (Q9Y336 whole entry): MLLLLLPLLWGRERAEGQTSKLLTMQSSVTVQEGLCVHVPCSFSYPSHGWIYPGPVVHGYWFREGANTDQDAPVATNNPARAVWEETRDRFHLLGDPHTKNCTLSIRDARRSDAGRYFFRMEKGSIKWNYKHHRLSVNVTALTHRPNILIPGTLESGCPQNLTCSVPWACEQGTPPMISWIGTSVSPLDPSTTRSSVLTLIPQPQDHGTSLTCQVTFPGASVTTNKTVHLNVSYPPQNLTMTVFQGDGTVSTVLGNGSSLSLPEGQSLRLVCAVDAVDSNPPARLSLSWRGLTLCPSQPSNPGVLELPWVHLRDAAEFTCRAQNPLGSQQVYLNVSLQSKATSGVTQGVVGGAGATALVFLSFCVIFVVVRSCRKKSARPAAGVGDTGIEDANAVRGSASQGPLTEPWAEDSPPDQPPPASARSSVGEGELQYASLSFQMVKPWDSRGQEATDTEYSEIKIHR
Sequence of Chromo domain-containing protein 1 (Saccharomyces cerevisiae (strain ATCC 204508 / S288c) (Baker's yeast)) (P32657 whole entry, the tested form may be a part): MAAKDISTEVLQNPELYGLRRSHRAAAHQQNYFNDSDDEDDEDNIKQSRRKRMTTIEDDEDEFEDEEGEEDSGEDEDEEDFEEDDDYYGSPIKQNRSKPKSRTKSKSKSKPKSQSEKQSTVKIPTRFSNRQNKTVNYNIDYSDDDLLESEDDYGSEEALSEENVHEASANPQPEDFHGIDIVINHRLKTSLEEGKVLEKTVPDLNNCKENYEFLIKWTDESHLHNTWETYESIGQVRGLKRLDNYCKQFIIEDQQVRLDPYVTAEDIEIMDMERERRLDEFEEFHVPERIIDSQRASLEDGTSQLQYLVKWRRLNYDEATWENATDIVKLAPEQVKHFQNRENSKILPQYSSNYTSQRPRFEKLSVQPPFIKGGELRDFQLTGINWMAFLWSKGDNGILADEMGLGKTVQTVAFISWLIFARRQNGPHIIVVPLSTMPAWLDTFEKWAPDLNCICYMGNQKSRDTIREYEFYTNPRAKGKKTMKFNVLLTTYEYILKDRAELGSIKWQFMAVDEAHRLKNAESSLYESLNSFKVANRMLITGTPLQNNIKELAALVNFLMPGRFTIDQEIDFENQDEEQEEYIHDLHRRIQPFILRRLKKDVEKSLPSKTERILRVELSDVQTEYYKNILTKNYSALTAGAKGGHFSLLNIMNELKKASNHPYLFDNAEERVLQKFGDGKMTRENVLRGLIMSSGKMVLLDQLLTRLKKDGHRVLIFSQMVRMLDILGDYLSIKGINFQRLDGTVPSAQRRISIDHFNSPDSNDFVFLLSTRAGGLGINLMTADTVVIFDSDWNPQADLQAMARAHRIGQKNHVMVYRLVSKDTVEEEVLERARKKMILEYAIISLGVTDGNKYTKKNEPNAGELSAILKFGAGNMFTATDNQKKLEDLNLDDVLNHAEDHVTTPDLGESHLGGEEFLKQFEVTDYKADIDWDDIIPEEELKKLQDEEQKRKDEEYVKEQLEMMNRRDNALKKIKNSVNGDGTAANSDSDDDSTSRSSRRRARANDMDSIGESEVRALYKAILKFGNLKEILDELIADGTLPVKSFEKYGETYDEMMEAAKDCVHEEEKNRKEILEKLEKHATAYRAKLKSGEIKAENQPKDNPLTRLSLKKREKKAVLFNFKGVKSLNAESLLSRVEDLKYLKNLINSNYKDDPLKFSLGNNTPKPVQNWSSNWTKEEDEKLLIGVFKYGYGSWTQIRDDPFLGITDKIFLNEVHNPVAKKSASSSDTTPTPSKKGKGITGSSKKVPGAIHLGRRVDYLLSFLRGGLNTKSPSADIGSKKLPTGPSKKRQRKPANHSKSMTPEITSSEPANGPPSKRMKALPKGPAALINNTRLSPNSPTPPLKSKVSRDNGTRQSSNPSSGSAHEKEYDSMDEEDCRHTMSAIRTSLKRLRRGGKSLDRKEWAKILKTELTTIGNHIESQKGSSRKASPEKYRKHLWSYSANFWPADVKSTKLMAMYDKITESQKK

On to `COc1ccc(CNC(=O)c2nn(C)c3c2CS(=O)(=O)CC3)cc1OC`, for which the Percent Effect in assay [1] is -1.94%; in assay [2] it was 6.67%; in [3], 4.43%; in assay [4] it was 3.41%; with Trypanosoma cruzi, -2.16%; in [5], -11.8%. The Percent Effect was 14.8% in assay [6]; 5.39% in the assay filed under Homo sapiens; 3.17% in assay [7]; 17.9% in assay [8]; -9.43% in assay [9].

Consider `Cc1noc(C)c1CN1CCN(Cc2ccncc2)c2ncccc2C1`, for which the Percent Effect is -3.04% in assay [1]; 8% in [2]; 4.68% in assay [3]; 2.81% in [4]; -6.5% with Trypanosoma cruzi; -1.17% in assay [5]. Also, the Percent Effect in [6] is 2.56%; in the assay listed under Homo sapiens it was 16.7%; in assay [7] it was 7.45%; in [8], 8.97%; in assay [9] it was -0.129%.

Regarding `CN1CCOC(CNCc2coc(-c3cccs3)n2)C1` (stereo unspecified), the Percent Effect in assay [1] was -2.66%; in assay [2] it was 22.8%; in assay [3] it was -18.2%; in assay [4], -13.1%; with Trypanosoma cruzi it was 5.38%; in assay [5] it was 3.42%. The Percent Effect is 8.27% in assay [6]; 12.8% in the assay listed under Homo sapiens; 8.37% in [7]; 21.5% in assay [8]; -14.2% in assay [9].

For the compound `c1cnn(CC2CN(Cc3nc(-c4ccsc4)no3)CCO2)c1` (stereo unspecified), the Percent Effect in assay [1] is -2.55%; in assay [2], 10.5%; in assay [3], -2.23%; in [4], 16.5%; in the assay with Trypanosoma cruzi, -1.13%; in [5], 0.766%. Also, the Percent Effect in assay [6] is -2.34%; in the assay filed under Homo sapiens, 6.35%; in assay [7] it was 1.47%; in [8], 9.76%; in assay [9], 0.902%.

For `Cc1nsc(NC(=O)N2CCC(C(C)(C)O)CC2)n1`, the Percent Effect in assay [1] was 1.56%; in assay [2], 5.41%; in [3], -3.48%; in assay [4] it was -1.81%; in the assay on Trypanosoma cruzi it was -8.11%; in assay [5] it was 1.74%. For the same compound, the Percent Effect in [6] was 14.2%; in the assay listed under Homo sapiens, 5.12%; in assay [7], 1.07%; in assay [8], 6.17%; in assay [9] it was -3.72%.

As to `Cc1nc(CN(C)C(=O)Nc2cnn(CC3CCCO3)c2)cs1` (stereo unspecified), the Percent Effect in assay [1] is -3.47%; in assay [2], -5.41%; in [3], -27.6%; in assay [4] it was 1.65%; with Trypanosoma cruzi, -0.965%; in assay [5], 0.952%. Besides, the Percent Effect is 5.86% in assay [6]; 15% in the assay listed under Homo sapiens; -6.88% in assay [7]; -9.76% in assay [8]; 0.495% in assay [9].

For `Cc1cn2c(n1)CCC(NC(=O)c1nc(C)ncc1Cl)C2` (stereo unspecified), the Percent Effect in assay [1] is -5.44%; in assay [2] it was 7.79%; in assay [3], 5.82%; in [4], 3.39%; in the assay on Trypanosoma cruzi, 4.41%; in [5], 1.05%. The Percent Effect was 8.49% in [6]; -7.16% in the assay filed under Homo sapiens; 4.76% in assay [7]; 18.8% in assay [8]; -23.3% in assay [9].

Take `O=C1CCc2cc(-c3csc(CCN4CCCC4=O)n3)ccc2N1`: the Percent Effect in assay [1] is -2.58%; in assay [2], 20.8%; in assay [3] it was 4.11%; in assay [4], 2.39%; in the assay with Trypanosoma cruzi it was 0.936%; in assay [5], -4.98%. Besides, the Percent Effect was 5.41% in [6]; 22.8% in the assay filed under Homo sapiens; 15.5% in [7]; 19.5% in assay [8]; -7.82% in assay [9].

Consider `CC(=O)N1CC(=O)N(c2ccccc2)CC12CCN(Cc1nccs1)C2` (stereo unspecified), for which the Percent Effect in assay [1] was 3.29%; in assay [2] it was 10.7%; in assay [3], 3.41%; in [4], -1.44%; with Trypanosoma cruzi, -5.02%; in [5], -54.3%. Besides, the Percent Effect in assay [6] is 7.69%; in the assay listed under Homo sapiens it was -3.63%; in assay [7] it was 7.29%; in [8], 30%; in assay [9], -7.28%.

Turning to `CCn1nnc2c1C(COC)CN(Cc1ccsc1)C2` (stereo unspecified), the Percent Effect in [1] is -6.4%; in assay [2], 5.41%; in assay [3] it was 1.42%; in assay [4], -2.12%; in the assay with Trypanosoma cruzi, -5.77%; in assay [5], -2.73%. Also, the Percent Effect was 10.2% in assay [6]; -14.5% in the assay listed under Homo sapiens; 2.15% in assay [7]; 3.7% in [8]; -3.53% in [9].

As to `Cc1cn2nc(N3CCCC3Cn3nc(C)cc3C)sc2n1` (stereo unspecified), the Percent Effect in [1] is -2.86%; in [2], 6.33%; in assay [3], 3.5%; in [4] it was 0.585%; in the assay with Trypanosoma cruzi, 1.74%; in assay [5] it was -0.645%. The Percent Effect in assay [6] is 9.43%; in the assay filed under Homo sapiens, 19.6%; in assay [7], 4.17%; in assay [8] it was 7.59%; in [9] it was -20%.
